# Data reported in PubChem BioAssay AID1347165 (National Center for Advancing Translational Sciences (NCATS), 2019).
# About 5,700 (2.6%) of roughly 220,000 compounds were called active. Inconclusive results (about 18%) are left out. The call rests on the fitted dose curve; in most records, active means well fitted inhibition curve with a large enough effect; inconclusive means small, poorly fitted or top-dose-only effect; inactive means no such curve, though single readings can be large or run the other way. This excerpt belongs to a sample that is enriched for actives.
# Biological target: Lysine-specific demethylase 5B (Homo sapiens) (UniProt Q9UGL1)
# Sequence (Q9UGL1 whole entry, looked up): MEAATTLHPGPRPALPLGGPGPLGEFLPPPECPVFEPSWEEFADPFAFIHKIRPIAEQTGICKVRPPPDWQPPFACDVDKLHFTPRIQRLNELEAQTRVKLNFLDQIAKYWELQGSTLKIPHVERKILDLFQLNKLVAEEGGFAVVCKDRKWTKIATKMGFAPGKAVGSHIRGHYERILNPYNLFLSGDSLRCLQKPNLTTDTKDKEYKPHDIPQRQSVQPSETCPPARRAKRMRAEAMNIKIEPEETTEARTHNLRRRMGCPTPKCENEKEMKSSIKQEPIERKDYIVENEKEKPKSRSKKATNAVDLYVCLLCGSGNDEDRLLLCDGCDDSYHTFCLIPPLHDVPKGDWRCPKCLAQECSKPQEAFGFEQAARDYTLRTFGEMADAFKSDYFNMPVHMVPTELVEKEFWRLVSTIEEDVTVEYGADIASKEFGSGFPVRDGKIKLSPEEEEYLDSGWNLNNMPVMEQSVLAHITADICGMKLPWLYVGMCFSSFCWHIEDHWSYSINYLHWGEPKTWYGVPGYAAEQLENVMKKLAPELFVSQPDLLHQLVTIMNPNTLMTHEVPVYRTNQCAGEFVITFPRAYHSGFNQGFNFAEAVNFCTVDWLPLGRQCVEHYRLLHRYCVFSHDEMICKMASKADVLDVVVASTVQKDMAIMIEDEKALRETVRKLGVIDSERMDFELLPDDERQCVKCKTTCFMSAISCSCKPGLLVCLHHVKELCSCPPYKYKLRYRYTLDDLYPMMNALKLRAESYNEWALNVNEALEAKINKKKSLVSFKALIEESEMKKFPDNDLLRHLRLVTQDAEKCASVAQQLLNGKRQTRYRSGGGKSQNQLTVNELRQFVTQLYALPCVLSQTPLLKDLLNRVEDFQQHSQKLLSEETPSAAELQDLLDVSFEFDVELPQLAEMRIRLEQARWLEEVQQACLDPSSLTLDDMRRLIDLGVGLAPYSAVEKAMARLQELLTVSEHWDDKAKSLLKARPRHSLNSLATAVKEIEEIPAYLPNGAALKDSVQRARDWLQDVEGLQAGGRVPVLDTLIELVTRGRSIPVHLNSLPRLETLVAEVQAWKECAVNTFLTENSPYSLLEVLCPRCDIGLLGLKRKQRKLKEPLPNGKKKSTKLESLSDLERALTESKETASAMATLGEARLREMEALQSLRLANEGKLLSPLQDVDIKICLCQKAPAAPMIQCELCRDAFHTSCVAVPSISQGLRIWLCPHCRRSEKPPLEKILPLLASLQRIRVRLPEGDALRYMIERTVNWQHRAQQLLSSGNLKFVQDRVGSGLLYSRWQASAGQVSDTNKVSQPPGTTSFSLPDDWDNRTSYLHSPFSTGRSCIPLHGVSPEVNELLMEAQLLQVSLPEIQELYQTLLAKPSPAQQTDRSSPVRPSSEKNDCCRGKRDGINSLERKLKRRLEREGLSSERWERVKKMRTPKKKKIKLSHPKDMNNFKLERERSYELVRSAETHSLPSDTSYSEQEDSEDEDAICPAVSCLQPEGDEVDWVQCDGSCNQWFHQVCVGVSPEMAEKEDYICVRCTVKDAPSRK
# Experiment: Primary screen for KDM5B Histone Demethylases FDH-coupled qHTS; further: nearly all actives have a fitted effect of over 70% in size; on activity change, negative = inhibition: 0% is about no effect
# Details: FDH-coupled NADH fluorescence (FDH is formaldehyde dehydrogenase); series mostly up to 57.7 µM; activity change, negative = inhibition: at the top concentration
# Summary of the method: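 Here, H3K4me3 peptide (12.5 µM in substrate mix) is demethylated by KDM5BΔAP, 200 nM final, after 10 min compound exposure. Formaldehyde product is coupled through FDH (0.25 U/mL in mix) to NADH fluorescence; 30-min ΔRFU feeds dose-response curves.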
# Potency means the concentration at half of the fitted maximal effect.
Structure (SMILES),"activity change, negative = inhibition",Potency
Cc1nccnc1N1CCC(c2nnc(CN3CCCC3)n2C)CC1,9.79% (inactive),
Cn1ccc(Nc2cc3c(cn2)CN(CCc2ccccc2)CCN3)n1,-22.9% [at 86.2 µM] (inactive),
COc1ccc(C(=O)N2CCc3nc(C(C)C)nc(-c4ccc(Cl)cc4)c3CC2)cc1,-3.56% [at 115 µM] (inactive),
O=S(=O)(Oc1ccccc1C(=S)N1CCOCC1)c1ccc(Cl)cc1,-14.3% (inactive),
O=C1CN(Cc2cc3cc4c(cc3[nH]c2=O)OCO4)CCCN1,,20 µM (active)
COC(=O)c1ccc(COC(=O)c2ccc(N3CCOCC3)nc2)cc1,14.6% (inactive),
CCOc1cccc(CC(=O)N2CCc3c([nH]c4ccccc34)C2c2ccc(F)cc2)c1OCC (stereo not drawn),-19.1% (inactive),
Cc1ccc(S(=O)(=O)N2CCN(C)CC2)cc1C(=O)NC1CCCCC1,23.1% (inactive),
CC(C)(C)c1ccc(C(=O)N2C[C@@H](CO)[C@H](c3ccccn3)C2)cc1,11.8% (inactive),
O=C(Nc1cccc(S(=O)(=O)N2CCCC2)c1)c1cccc2cccnc12,-3.61% (inactive),
Cc1ccc2c(C(=O)N3CCCC(C#N)C3)cc(-c3cnn(C(C)C)c3)nc2c1 (stereo not drawn),,28.2 µM (active)
N#CC(C#N)=C(Nc1ccc(Oc2ccccc2)cc1)C(F)(F)C(F)(F)F,-11.9% (inactive),
O=S(=O)(N[C@@H]1CCOC[C@H]1Oc1ccccn1)c1ccc(Cl)s1,22% (inactive),
CC(C)n1ncc2cc(C(=O)N3CCCCc4ccccc43)cnc21,6.87% (inactive),
CCc1nc(-c2ccc(OC3CCN(C(=O)Cc4c[nH]c5ccccc45)C3)cc2)no1 (stereo not drawn),7.34% (inactive),
Cc1ccc(OCc2nc3ccc(F)cc3[nH]2)cc1,15.2% (inactive),
COc1ccc(NC(=O)CCCC2CCCCC2)c(OC)c1,-4.56% (inactive),
CCn1c(=O)c2ccnn2c2ccc(C(=O)NC3CCCCC3)cc21,,25.1 µM (active)
CCOc1ccccc1C(=O)N[C@@H]1CN(c2ncccn2)C[C@H]1CO,,22.4 µM (active)
O=C(NCc1c[nH]c2ncccc12)c1ccccc1F,36.6% [at 86.2 µM] (inactive),
O=C(O)Cn1ccc2cc(OCCc3cccc(-c4cccnc4)c3)cnc21,,35.5 µM (active)
CC(C)(C)OC(=O)N1CCN(C(=O)c2cc(-c3ccncc3)nc3ccccc23)CC1,8.94% (inactive),
Cn1ccc2cc(S(=O)(=O)N3CCC(C(=O)NCCN4CCCC4)CC3)ccc21,-8.91% (inactive),
O=C(NCc1ccnc2[nH]ccc12)c1ccc(F)cc1,,35.5 µM (active)
O=C(c1cc(Cl)cc(Cl)c1)N1CCN(C(=O)c2cc(Cl)ccc2F)CC1,24% (inactive),
O=C(NCC1CC1)c1nc2c(o1)CCN(CCc1ccccc1)CC2,-23.1% [at 86.2 µM] (inactive),
CN(C)c1ncccc1CNC(=O)Cc1ccccc1F,-3.47% (inactive),
COc1cccc(-c2nc3ccc(-c4ccc5c(c4)OCO5)cc3o2)c1OC,-2830% (inactive),
